# Experimental data: the antibiotic and cytotoxicity screens of Wong et al. (2023)
# About 3,300 (8.5%) of roughly 39,000 compounds were called active. The sample holds actives, similar compounds and a random draw of the others, so the mix is not that of the screen.
# System: HepG2
# Assay: cytotoxicity call (relative viability < 0.9)
# Details: 10 µM
row,SMILES,cytotoxicity call
1,Cc1ccc(S(=O)(=O)N(C)C[C@@H]2Oc3c(NC(=O)C4CC4)cccc3C(=O)N([C@H](C)CO)C[C@@H]2C)cc1,inactive
2,CC(C)n1c(C=CC(O)CC(O)CC(=O)[O-])c(-c2ccc(F)cc2)c2ccccc21.[Na+] (configuration not stated),active
3,C[C@H](CO)N1C[C@H](C)[C@@H](CN(C)Cc2cccc(C(=O)O)c2)Oc2ncc(C#CC(C)(C)O)cc2C1=O,inactive
4,C[C@@H]1CCCCO[C@H](CN(C)S(=O)(=O)c2cccs2)[C@H](C)CN([C@@H](C)CO)C(=O)c2cc(NS(=O)(=O)c3ccc(Cl)cc3)ccc2O1,active
5,C[C@@H]1CN([C@H](C)CO)C(=O)Cc2cc(NC(=O)Cn3cnnn3)ccc2O[C@@H]1CN(C)C(=O)Nc1ccc(F)cc1,inactive
6,CCSC1=C(C#N)C(=O)N[C@@H](CO)S1,inactive
7,C[C@@H]1CN([C@@H](C)CO)C(=O)Cc2cc(NC(=O)Nc3ccccc3)ccc2O[C@@H]1CN(C)Cc1ccc(Cl)c(Cl)c1,active
8,CNC[C@@H]1OCCCC[C@H](C)Oc2ccc(NC(=O)Nc3ccc(C(F)(F)F)cc3)cc2C(=O)N([C@H](C)CO)C[C@H]1C,inactive
9,COc1ccccc1CN1C(=O)c2ccccc2[C@@]2(Cc3ccccc3N(C3CC3)C2=O)[C@@H]1c1ccc(CO)cc1,inactive
10,COc1ccc(NC(=O)Nc2ccc3c(c2)CC(=O)N([C@H](C)CO)C[C@H](C)[C@H](CN(C)Cc2ccc(-c4ccccc4)cc2)O3)cc1,active
11,C[C@@H]1CN([C@@H](C)CO)C(=O)c2cc(NC(=O)c3ccncc3)ccc2O[C@@H](C)CCCCO[C@@H]1CN(C)S(C)(=O)=O,inactive
12,C[C@@H]1CN([C@@H](C)CO)C(=O)Cc2cc(NC(=O)C3CC3)ccc2O[C@@H]1CN(C)S(=O)(=O)c1ccccc1,inactive
13,C[C@@H]1CCCCO[C@@H](CN(C)C(=O)Nc2ccc(C(F)(F)F)cc2)[C@H](C)CN([C@@H](C)CO)C(=O)c2cc(NC(=O)Cc3ccccc3)ccc2O1,inactive
14,CC(C)=CCC/C(C)=C/CC/C(C)=C/CC/C(C)=C/CO,inactive
15,COc1ccc(S(=O)(=O)N(C)C[C@H]2Oc3ccc(NS(C)(=O)=O)cc3CC(=O)N([C@@H](C)CO)C[C@@H]2C)cc1,inactive
16,Cc1noc(C)c1NC(=O)Nc1ccc2c(c1)C(=O)N([C@@H](C)CO)C[C@H](C)[C@@H](CN(C)S(=O)(=O)c1cccs1)OCCCC[C@H](C)O2,inactive
17,CO[C@H](CN(C)C(=O)c1ccc2c(c1)OCO2)[C@H](C)CN([C@@H](C)CO)S(=O)(=O)c1ccc(C)cc1,inactive
18,C[C@@H]1CCCCO[C@@H](CN(C)Cc2ccc(Cl)c(Cl)c2)[C@@H](C)CN([C@@H](C)CO)C(=O)c2cc(NS(=O)(=O)c3cccs3)ccc2O1,active
19,COc1ccc(C(=O)c2ccccc2O)c(O)c1,inactive
20,Nc1ncnc2c1ncn2CCN1CCCCC1,inactive
21,Cc1ccc(S(=O)(=O)N(C)C[C@H]2Oc3c(NC(=O)c4cnccn4)cccc3C(=O)N([C@@H](C)CO)C[C@@H]2C)cc1,inactive

row,SMILES,cytotoxicity call
1,C[C@H](CO)N1C[C@H](C)[C@@H](CN(C)Cc2ccc(F)cc2)Oc2cc(C#CC(C)(C)O)ccc2S1(=O)=O,inactive
2,Cc1noc(C)c1S(=O)(=O)Nc1ccc2c(c1)C(=O)N([C@H](C)CO)C[C@@H](C)[C@@H](CN(C)Cc1ccccc1)OCCCC[C@@H](C)O2,inactive
3,C[C@@H]1CCCCO[C@@H](CN(C)S(C)(=O)=O)[C@H](C)CN([C@@H](C)CO)C(=O)c2cc(N(C)C)ccc2O1,inactive
4,C[C@H]1CN([C@@H](C)CO)C(=O)c2cc(NC(=O)CCCN(C)C)ccc2O[C@@H]1CN(C)Cc1ccc2c(c1)OCO2,inactive
5,COc1ccc([C@H]([C@H](Cc2ccccc2)OC(C)=O)N(C[C@H](/C=C/c2ccccc2)OC(C)=O)[C@@H](Cc2ccccc2)C(OC)OC)cc1,inactive
6,Nc1ccn(C2OC(CO)C(O)C2O)c(=O)n1 (configuration not stated),inactive
7,C[C@@H]1CO[C@]2(O[C@H]3C[C@H]4[C@H]5C[C@H](O[C@H]6O[C@@H](C)[C@@H](O)[C@@H](O[C@@H]7O[C@@H](C)[C@H](O)[C@@H](O)[C@H]7O)[C@@H]6O)[C@H]6C[C@@H](O)CC[C@]6(C)[C@@H]5CC[C@]4(C)[C@H]3[C@@H]2C)[C@@H](O)C1,inactive
8,C[C@H](CO)N1C[C@H](C)[C@H](CN(C)Cc2ccc(C(=O)O)cc2)Oc2c(NC(=O)C3CCOCC3)cccc2C1=O,inactive
9,CN1CCN(C(=O)C[C@H]2CC[C@@H]3[C@H](COC[C@H](O)CN3C(=O)C3CC3)O2)CC1,inactive
10,C[C@@H]1CCCCO[C@@H](CN(C)Cc2ccc3c(c2)OCO3)[C@H](C)CN([C@@H](C)CO)C(=O)c2cc(NC(=O)Nc3ccc4c(c3)OCO4)ccc2O1,inactive
11,C[C@@H]1CN([C@@H](C)CO)C(=O)c2cc(NC(=O)Nc3cccc4ccccc34)ccc2O[C@@H]1CN(C)Cc1ccc(Oc2ccccc2)cc1,active
12,C[C@@H]1CC=CC[C@H](c2ccc3c(c2)OCO3)NC(=O)[C@@H](Cc2ccccc2)N(C)C(=O)c2ccccc2O1,active
13,CC(C)NC(=O)N(C)C[C@H]1Oc2cc(C#Cc3cccc(F)c3)ccc2S(=O)(=O)N([C@H](C)CO)C[C@H]1C,inactive
14,C[C@@H]1CN([C@@H](C)CO)C(=O)c2cc(NC(=O)Cc3ccccc3)ccc2O[C@@H](C)CCCCO[C@H]1CN(C)S(=O)(=O)c1ccc(Cl)cc1,inactive
15,Cc1cccc(S(=O)(=O)N2C[C@@H](O)COC[C@@H]3O[C@H](CC(=O)N4CCN(C)CC4)CC[C@H]32)c1,inactive
16,C[C@@H]1CCCCO[C@H](CN(C)C(=O)Nc2cccc3ccccc23)[C@@H](C)CN([C@@H](C)CO)C(=O)c2cc(NS(C)(=O)=O)ccc2O1,inactive
17,C[C@H]1CN([C@@H](C)CO)S(=O)(=O)c2ccc(C#Cc3ccc(F)cc3)cc2O[C@@H]1CN(C)S(=O)(=O)c1ccc(F)cc1,inactive
18,C[C@@H]1CN([C@@H](C)CO)C(=O)CCCn2cc(nn2)CO[C@H]1CN(C)S(=O)(=O)c1ccc(Oc2ccccc2)nc1,inactive
19,C[C@@H]1CCCCO[C@H](CN(C)Cc2ccc(C(F)(F)F)cc2)[C@H](C)CN([C@@H](C)CO)C(=O)c2cc(NC(=O)Nc3ccc(F)cc3)ccc2O1,active
20,COc1ccc(S(=O)(=O)Nc2cccc3c2O[C@H](CN(C)CC2CC2)[C@@H](C)CN([C@H](C)CO)C3=O)cc1,inactive
21,C[C@H]1CN([C@@H](C)CO)C(=O)Cc2cc(NC(=O)CCC(F)(F)F)ccc2O[C@H]1CN(C)Cc1ccc(Oc2ccccc2)cc1,inactive

row,SMILES,cytotoxicity call
1,C[C@H]1CCCCO[C@H](CN(C)C(=O)CCC(F)(F)F)[C@@H](C)CN([C@@H](C)CO)C(=O)c2cc(NS(=O)(=O)c3ccc(F)cc3)ccc2O1,inactive
2,C[C@@H]1CN([C@@H](C)CO)C(=O)Cc2cc(NC(=O)Nc3ccc4c(c3)OCO4)ccc2O[C@@H]1CN(C)Cc1ccc(C(=O)Nc2ccccc2N)cc1,active
3,C[C@H](CO)N1C[C@H](C)[C@H](CN(C)Cc2ccc(C(=O)Nc3ccccc3N)cc2)Oc2ccc(NC(=O)Nc3ccc(C(F)(F)F)cc3)cc2C1=O,active
4,COc1ccc([Si](C)(C)[C@@H]2[C@@H](CCO)O[C@]3(C(=O)N(Cc4cccc(N5C(=O)COc6ccccc65)c4)c4ccccc43)[C@H]2C)cc1,active
5,C[C@@H]1CN([C@H](C)CO)C(=O)Cc2cc(NS(=O)(=O)c3ccc(F)cc3)ccc2O[C@H]1CN(C)S(=O)(=O)c1ccccc1,inactive
6,C[C@H](CO)N1C[C@H](C)[C@@H](CN(C)C(=O)Nc2ccc(C(F)(F)F)cc2)OCCCC[C@H](C)Oc2ccc(NS(=O)(=O)c3ccccc3)cc2C1=O,inactive
7,COc1ccc(S(=O)(=O)N(C)C[C@H]2Oc3ccc(N(C)C)cc3CC(=O)N([C@H](C)CO)C[C@H]2C)cc1,inactive
8,COCC(=O)Nc1ccc2c(c1)C(=O)N(C)C[C@H](OC)[C@@H](C)CN(C(=O)c1ccccc1F)[C@H](C)CO2,inactive
9,COc1ccc(S(=O)(=O)Nc2ccc3c(c2)C(=O)N([C@H](C)CO)C[C@H](C)[C@H](CN(C)C(=O)c2ccccc2)OCCCC[C@H](C)O3)cc1,inactive
10,C=CC[C@@H](CC(=O)N[C@@H](CO)Cc1ccccc1)C(=O)NCCOC(=O)[C@H](CC=C)CC(=O)OC(C)(C)C,inactive
11,C[C@H](CO)N1C[C@H](C)[C@H](CN(C)C(=O)Nc2ccc(C(F)(F)F)cc2)Oc2ccc(NC(=O)Nc3ccc4c(c3)OCO4)cc2CC1=O,inactive
12,COc1ccc(NC(=O)Nc2ccc3c(c2)CC(=O)N([C@H](C)CO)C[C@@H](C)[C@@H](CN(C)CC2CCCCC2)O3)cc1,active
13,C=CCCC(=O)N(C)[C@H](C)[C@@H](OC(=O)[C@@H]1[C@@H]2C=C[C@]3(O2)[C@H](CN(CC=C)Cc2ccccc2)N(C(C)(C)C)C(=O)[C@@H]13)c1ccccc1,inactive
14,C[C@@H]1CN([C@@H](C)CO)C(=O)c2cccc(NS(=O)(=O)c3cn(C)cn3)c2O[C@@H]1CN(C)Cc1ccccc1,inactive
15,C[C@H]1CCCCO[C@@H](CN(C)C(=O)NC2CCCCC2)[C@@H](C)CN([C@@H](C)CO)C(=O)c2cc(NC(=O)Nc3ccc(C(F)(F)F)cc3)ccc2O1,active
16,C[C@@H]1CN([C@H](C)CO)C(=O)c2cc(NC(=O)CCN3CCOCC3)ccc2O[C@H]1CN(C)C(=O)Nc1ccccc1,inactive
17,C[C@@H]1CN([C@H](C)CO)C(=O)c2cc(NC(=O)CCN3CCOCC3)ccc2O[C@@H]1CN(C)Cc1ccccc1,inactive
18,C[C@@H]1CN([C@H](C)CO)C(=O)c2cc(NC(=O)Nc3ccc(C(F)(F)F)cc3)ccc2O[C@@H]1CN(C)Cc1ccc(Cl)c(Cl)c1,active
19,C=CCOC(=O)[C@@H]1[C@H]2C(=O)O[C@H](c3ccccc3)[C@H](c3ccccc3)N2[C@H](c2ccc(OCCOC(=O)[C@@H]3C[C@@H]4C(=O)N5CCC[C@H]5C(=O)N4[C@@H]3c3ccc(O)cc3)cc2)[C@@]12C(=O)Nc1ccccc12,inactive
20,CC(C)NC(=O)Nc1ccc2c(c1)C(=O)N([C@H](C)CO)C[C@@H](C)[C@@H](CN(C)S(=O)(=O)c1cn(C)cn1)OCCCC[C@H](C)O2,inactive
